For eight compounds, growth results are on record in PubChem BioAssay (NCI).

Compounds without any hit were thinned out: in the full panel of roughly 83,000, 20% have a hit.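 Each cell line was grown in a 96-well plate and treated with one concentration of compound for 48 hours. Values below 10 were considered active.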 Unmarked numbers belong to inactive results. Calls of active or inactive are those of the source.

Some test systems named below: NCI-H23 lung; NCI-H226 lung; NCI-H322M lung; HOP-62 NSCLC; NCI-H460 lung; HOP-92 NSCLC; NCI-H522 lung; A549/ATCC NSCLC; 786-0 renal; COLO 205 colon; DU-145 prostate; K-562 leukemia; MALME-3M melanoma; MDA-MB-231 breast; RXF 393 renal; SF-268 CNS; SF-295 CNS; SF-539 CNS; UACC-257 melanoma; M14 melanoma.
What all share (test): NCI-60 one-dose screen, 48 h (100 = growth as untreated, 0 = no growth, -100 = all killed)
Settings in all cases: 10 µM unless noted

As to `COc1cc(-c2c(C#N)c(-c3cccs3)nc3c2c(-c2ccccc2)nn3-c2ccccc2)ccc1O`, the growth in the test on NCI-H23 lung was 98.4%; in the test with NCI-H226 lung it was 91.2%; with NCI-H322M lung, 96.6%; in the test with HOP-62 NSCLC, 74.5%; in the test on NCI-H460 lung, 77.5%; with HOP-92 NSCLC, 93.5%. Also, the growth in the test with NCI-H522 lung is 69.8%; in the test on A549/ATCC NSCLC, 58.3%; in the test on 786-0 renal, 85.4%; in the test on COLO 205 colon, 89.7%; with DU-145 prostate it was 85.6%; in the test on K-562 leukemia, 66.2%. The growth in the test with MALME-3M melanoma was 87.2%; in the test with MDA-MB-231 breast, 87.8%; with RXF 393 renal, 94.4%; with SF-268 CNS it was 80.4%; with SF-295 CNS, 98.2%; with SF-539 CNS, 93.5%. Also, the growth was 81.3% with UACC-257 melanoma and 89.3% with M14 melanoma.

`COC(=O)CCCCCn1c2ccccc2c2c3c(c4c5ccccc5[nH]c4c21)C(=O)N(O)C3=O`: the growth was 44.1% in the test on NCI-H23 lung; 74.4% with NCI-H226 lung; 62.4% with NCI-H322M lung; 26% in the test on HOP-62 NSCLC; 33.4% in the test with NCI-H460 lung; 79.4% in the test with HOP-92 NSCLC. The growth was -60% (active) in the test with NCI-H522 lung; 80.3% in the test on A549/ATCC NSCLC; 76.6% in the test on 786-0 renal; 36.5% with COLO 205 colon; 80.6% in the test with DU-145 prostate; 23.8% in the test on K-562 leukemia. In addition, the growth in the test on MALME-3M melanoma was 96%; in the test on MDA-MB-231 breast, 41.8%; in the test with RXF 393 renal, 64.9%; with SF-268 CNS it was 45.6%; with SF-295 CNS it was 59.6%; in the test with SF-539 CNS, 25.3%. The growth in the test with M14 melanoma is 39.5%.

For `CC(C)=CCC[C@](C)(O)[C@H]1CC[C@]2(C)[C@@H]1CC[C@@H]1[C@@]3(C)C/C(=C/c4cccc([N+](=O)[O-])c4)C(=O)C(C)(C)[C@@H]3CC[C@]12C`, the growth with NCI-H23 lung was 74.9%; in the test with NCI-H226 lung, 84.5%; in the test on NCI-H322M lung, 103%; in the test with HOP-62 NSCLC, 97.4%; in the test with NCI-H460 lung, 87.2%; with HOP-92 NSCLC, 76.6%. Also, the growth was 90.5% in the test on NCI-H522 lung; 71% in the test on A549/ATCC NSCLC; 88% in the test on 786-0 renal; 94% with COLO 205 colon; 68.2% with DU-145 prostate; 74% with K-562 leukemia. The growth in the test on MALME-3M melanoma is 84.5%; with MDA-MB-231 breast, 88.9%; with RXF 393 renal, 90.1%; with SF-268 CNS, 93.2%; in the test on SF-295 CNS, 103%; in the test on SF-539 CNS, 96%. Besides, the results for the growth in the test on UACC-257 melanoma and in the test with M14 melanoma were 97.9% and 83%, respectively.

On to `NCCNc1nc(-c2ccccc2)nc2nc(-c3ccccc3)oc12`, for which the growth in the test with NCI-H23 lung was 90.6%; with NCI-H226 lung, 86.1%; with NCI-H322M lung it was 104%; in the test on HOP-62 NSCLC, 85.6%; with NCI-H460 lung it was 98.4%; in the test on HOP-92 NSCLC, 55.1%. For the same compound, the growth in the test on NCI-H522 lung is 105%; in the test with A549/ATCC NSCLC, 93.6%; in the test with 786-0 renal it was 81%; with COLO 205 colon it was 87.4%; with DU-145 prostate, 98.2%; in the test with K-562 leukemia, 24.2%. The growth is 102% in the test with MALME-3M melanoma; 92.8% in the test on MDA-MB-231 breast; 85.9% with RXF 393 renal; 73.3% with SF-268 CNS; 101% with SF-295 CNS; 90.4% in the test on SF-539 CNS. Besides, the growth in the test with UACC-257 melanoma is 111%; with M14 melanoma, 97.8%.

Take `CCc1ccccc1NC(=O)c1sc2nc3c(cc2c1N)CCCC3`: the growth is 52.7% in the test on NCI-H23 lung; 73.4% in the test with NCI-H226 lung; 74.9% in the test on NCI-H322M lung; 35.6% in the test on HOP-62 NSCLC; 20.6% in the test with NCI-H460 lung; 37.1% in the test on HOP-92 NSCLC. The growth with NCI-H522 lung is 15%; with A549/ATCC NSCLC it was 36.7%; in the test on 786-0 renal, 44.1%; with COLO 205 colon, 36%; in the test on DU-145 prostate, 51.7%; in the test on K-562 leukemia, 12.1%. Moreover, the growth in the test on MALME-3M melanoma was 55.7%; in the test with MDA-MB-231 breast, 51.3%; in the test on RXF 393 renal, 49.8%; in the test on SF-268 CNS, 49.2%; with SF-295 CNS, 29.6%; in the test on SF-539 CNS it was 13.9%. The growth in the test with M14 melanoma is 24.1%.

For the compound `Cc1cc(N2CCCC2)nc(N(CCNc2ccnc3cc(Cl)ccc23)Cc2ccco2)n1`, the growth with NCI-H23 lung is 9.57% (active); in the test on NCI-H226 lung it was 24.9%; with NCI-H322M lung it was 19.7%; in the test on HOP-62 NSCLC it was 43.3%; in the test with NCI-H460 lung, 15.8%; with HOP-92 NSCLC it was -15% (active). Moreover, the growth in the test on NCI-H522 lung was 49.9%; in the test with A549/ATCC NSCLC it was 48%; with 786-0 renal, 4.55% (active); with COLO 205 colon, 15.9%; in the test with DU-145 prostate, 50.3%; with K-562 leukemia, -1.93% (active). The growth with MALME-3M melanoma was 28.2%; in the test with MDA-MB-231 breast, 11.7%; in the test on RXF 393 renal, -0.497% (active); in the test on SF-268 CNS, 55.5%; with SF-295 CNS, 18.8%; with SF-539 CNS, -10.7% (active). The growth in the test on UACC-257 melanoma is 69.8%; in the test on M14 melanoma it was -63.2% (active).

On to `CC1(C)C(=O)/C(=C\c2cccnc2)C[C@]2(C)[C@H]3CC[C@@H]4[C@@H](C(=O)/C=C/c5ccncc5)CC[C@@]4(C)[C@]3(C)CC[C@@H]12`, for which the growth in the test on NCI-H23 lung was 5.99% (active); in the test with NCI-H226 lung, 1.56% (active); in the test on NCI-H322M lung it was 39.9%; in the test on HOP-62 NSCLC, 2.07% (active); in the test on NCI-H460 lung, 23.7%; with HOP-92 NSCLC it was 16.1%. Moreover, the growth in the test on NCI-H522 lung was 30.1%; with A549/ATCC NSCLC, 1.98% (active); in the test on 786-0 renal, -55.7% (active); in the test on COLO 205 colon it was 12.3%; with DU-145 prostate, -1.7% (active); in the test on K-562 leukemia it was 3.14% (active). Further, the growth with MALME-3M melanoma was 0.438% (active); with MDA-MB-231 breast, 16.8%; in the test with RXF 393 renal it was -84.2% (active); in the test on SF-268 CNS it was 27.3%; in the test on SF-295 CNS it was 15.9%; with SF-539 CNS, 1.24% (active). For the same compound, the figures for the growth in the test on UACC-257 melanoma and in the test on M14 melanoma were 49.3% and -13% (active), respectively.

For the compound `CC/C=C\C[C@H]1CC=C2C(=O)C=C[C@@H]2CC=CCCCC(=O)O[C@@H](CCCCC)CC=C2C(=O)C=C[C@@H]2CC=CCCCC(=O)O[C@@H](CCCCC)CC=C2C(=O)C=C[C@@H]2CC=CCCCC(=O)O[C@@H](CCCCC)CC=C2C(=O)C=C[C@@H]2CC=CCCCC(=O)O1`, the growth in the test with NCI-H23 lung was 4.69% [7.9 µM] (active); with NCI-H226 lung, 74.6% [7.9 µM]; with NCI-H322M lung, 85.7% [7.9 µM]; with HOP-62 NSCLC it was 8.97% [7.9 µM] (active); in the test with NCI-H460 lung, 30.4% [7.9 µM]; with HOP-92 NSCLC, 7.82% [7.9 µM] (active). Further, the growth in the test on NCI-H522 lung is -16.2% [7.9 µM] (active); in the test on A549/ATCC NSCLC it was 39% [7.9 µM]; in the test with 786-0 renal, 23% [7.9 µM]; with COLO 205 colon it was -26.7% [7.9 µM] (active); in the test on DU-145 prostate it was 20.4% [7.9 µM]; in the test with K-562 leukemia it was 7.46% [7.9 µM] (active). The growth with MALME-3M melanoma is 26.2% [7.9 µM]; with MDA-MB-231 breast it was -11.1% [7.9 µM] (active); in the test on RXF 393 renal, -4.76% [7.9 µM] (active); with SF-268 CNS, 12.5% [7.9 µM]; with SF-295 CNS, 53.7% [7.9 µM]; in the test on SF-539 CNS, 1.99% [7.9 µM] (active). The results for the growth in the test on UACC-257 melanoma and in the test on M14 melanoma were 54.4% [7.9 µM] and -3.08% [7.9 µM] (active), respectively.
